Bioassay records (PubChem)
In the library only some 4% were active in any assay of this set; here they are far more common.
TROY signal inh – inhibitors of TROY-dependent NF-kB signaling. Q293 LMP1-TROYcd NF-kB luciferase reporter, 4 h. inhibition, % at 10 µM. 360,000 tested, 0.98% active;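 active = compounds whose plate-normalised and pattern-corrected inhibition of the luciferase reporter signal at the single screening dose is 50% or more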
TWEAK Fn14 block – TWEAK-Fn14 signaling inhibition. TWEAK-stimulated Fn14 reporter cells, luciferase luminescence, 8 h. inhibition, % at 10 µM. 360,000 tested, 2% active. AID 1159606; in the data active = inhibition above about 50%
Peg3 prom inh – Peg3 promoter activity inhibition. HeLa PEG-Prom luciferase reporter, luminescence, overnight. inhibition, % at 20 µM. 360,000 tested, 1.7% active. AID 588405;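 active = inhibition of at least 50% at 20 µM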
HIF-2a inh – HIF-2a inhibition; 786-0 RCC cells HIF-2a reporter, luciferase luminescence, overnight; 360,000 tested, 0.72% active; inhibition, % at 18.8 µM;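 active = inhibition of the luminescence signal of 40% or more relative to plate controls, in a single-dose primary screen at 18.75 µM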
CF NFkB block – blocks PAF-induced NF-kB reporter in cystic fibrosis cells. inhibition, % at 5 µM. 360,000 tested, 0.86% active. KKLEB NF-kB-GFP reporter, GFP fluorescence overnight;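 active = at least 50% inhibition at 5 µM, scaled per plate between neutral and stimulator controls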;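 also: PAF is a Pseudomonas aeruginosa culture filtrate used as stimulus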
KKLEB tox – CF airway cell cytotoxicity counter-screen; 360,000 tested, 0.36% active; KKLEB CF airway cells viability, ATPlite luminescence, overnight; stronger effect = lower value; cells stimulated with P. aeruginosa culture filtrate; activity change (cytotoxicity), % at 5 µM;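 active = corrected activity change at or below -50% at 5 µM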
A number is an active result; – = inactive; · = no result shown.

SMILES	TROY signal inh	TWEAK Fn14 block	Peg3 prom inh	HIF-2a inh	CF NFkB block	KKLEB tox
Cc1cc(NS(=O)(=O)c2ccc(NC(=O)c3cnc(Cl)c(Cl)c3)cc2)nc(C)n1	–	–	–	–	–	–
COc1ccc(CC(N)c2csc(NC(=O)NCc3ccccc3)n2)cc1 (configuration not stated)	–	–	–	–	–	–
Cc1ccccc1-c1cc2nc(Oc3ccc4c(c3)OCO4)n(C)c(=O)c2s1	–	–	–	–	–	–
Cc1ccc(C(=O)/C=C/c2ccccc2[N+](=O)[O-])cc1	–	–	–	–	–	–
CC1CCCN(c2sc(S(C)(=O)=O)nc2S(=O)(=O)c2ccc(Cl)cc2)C1 (configuration not stated)	–	51.2	–	–	–	–
O=S(=O)(Nc1c(F)cccc1F)c1ccc(Cl)nc1	86	–	–	–	–	–
CC1=C(C(=O)N2CCOCC2)CC(CC(=O)NCCCCc2ccccc2)C(=O)N1CCC1=CCCCC1 (configuration not stated)	–	–	–	–	–	–
Cc1c(C(=O)NCc2ccc(Cl)c(Cl)c2)sc(=O)n1Cc1ccc(S(=O)(=O)N(C)C)cc1	–	66.8	–	–	–	–
O=C(NC1CCCCC1)C(c1ccccc1)N(C(=O)c1cccs1)c1ccc2c(c1)OCO2 (configuration not stated)	–	–	–	–	–	–
CC1(C(=O)NCc2ccco2)Cc2c(-c3cccc(C(F)(F)F)c3)ccnc2O1 (configuration not stated)	–	–	–	–	–	–
COc1ccccc1NC(=O)CCN1C(=O)c2ccccc2S1(=O)=O	–	–	–	–	–	–
CON/C=N/C(=S)Nc1ncc(C(F)(F)F)cc1Cl	–	–	–	–	–	–
CCOC(=O)c1c(CN2CCNCC2)nc2ccc(Cl)cc2c1-c1ccccc1	–	–	106	–	–	–
CCNC(=O)C1CCCN(C(=O)c2ccc(C(F)(F)F)cc2)CC1 (configuration not stated)	–	–	–	–	–	–
CSc1ncc(C(=O)Nc2ccccc2)cn1	–	–	–	–	–	–
CCC(=O)OCC(=O)N=c1sccn1Cc1ccc(C)cc1	–	–	–	–	–	–
CCS(=O)(=O)Nc1ccc(-c2nc3cccnc3s2)cc1	–	69.4	–	–	–	–
COc1ccc(NC(=O)CC23CC4CC(CC(C4)C2)C3)cn1	–	–	–	–	–	–
C/C(=N\NC(=O)C(c1ccccc1)c1ccccc1)c1ccc(O)cc1	–	–	–	–	–	–
Cc1c(Br)c(=O)oc2c(C)c(O)ccc12	54.1	–	–	–	–	–
CCOC(=O)c1sc(NC(=O)Nc2ccccc2F)nc1C	82	94	–	–	–	–
CC1=C(CC(=O)c2ccc(Cl)cc2)C(=O)c2ccccc2C1=O	69.5	72.2	–	–	64.9	–
Cc1nc2cc(N3CCN(C)CC3)c(NC(=O)Cc3ccccc3)cc2c(=O)n1Cc1ccccc1	59	87	–	–	–	–
O=c1[nH]c(SCc2nc3c(cnn3-c3ccccc3)c(=O)[nH]2)nc2ccccc12	–	–	–	–	–	–
Cc1cc(C(=O)N/N=C/c2ccc(N(C)C)cc2)c2ccccc2n1	54	51	–	–	–	–
SMILES	TROY signal inh	TWEAK Fn14 block	Peg3 prom inh	HIF-2a inh	CF NFkB block	KKLEB tox
Cc1c(C(=O)NCc2ccc3c(c2)OCO3)oc2ccc(S(=O)(=O)N3CCCCC3)cc12	–	59	–	–	–	–
CCOC(=O)N1CCN(C(=O)CSCC(=O)Nc2nc(-c3ccc(OC)cc3)cs2)CC1	–	–	–	–	–	–
COC(=O)c1ccc(C(NC(=O)c2cccnc2)NC(=O)c2cccnc2)cc1	–	59.2	–	–	–	–
Nc1ncnc2c1C1(CCCCC1)Cc1ccccc1-2	59.0	59.0	–	–	–	–
O=C(/C=C/c1cn(CC(O)CN2CCCCC2)c2ccccc12)c1cccs1 (configuration not stated)	–	–	72.6	–	–	–
CC(C)(C)N1C(=O)c2ccc(C(=O)Nc3cc(C(=O)O)cc(C(=O)O)c3)cc2C1=O	–	99.4	–	–	–	–
CSc1ccc(CN2CCC2(C)C(=O)NC2CCN(Cc3ccccc3)CC2)cc1 (configuration not stated)	–	–	–	–	–	–
Cc1cccn2c(=O)c3cc(C(=O)NC4CCCC4)c(=N)n(Cc4ccc(F)cc4)c3nc12	–	–	58	–	–	–
Cc1cccc(C(=O)n2c(=S)nc3cc(C)ccn32)c1	70.9	85.4	–	–	–	–
O=S1(=O)N=C(Oc2cccc3ccccc23)c2ccccc21	58	–	–	–	–	–
CN1/C(=C\C(=O)c2ccco2)C(C)(C)c2ccccc21	–	61.1	–	–	–	–
Cc1ccc(S(=O)(=O)N[C@H](C(=O)OCC(=O)NC(=O)Nc2ccc3c(c2)OCCO3)C(C)C)cc1	–	–	–	–	–	–
CC(=O)c1cccc(N(C(=O)c2ccco2)C(C(=O)NC2CCCC2)c2cccs2)c1 (configuration not stated)	–	–	–	–	–	–
CCOC(=O)c1c(N)sc2c(OCC)c(Br)ccc12	–	–	–	–	–	–
COc1ccc2sc(N(CCCN(C)C)C(=O)c3ccc(S(=O)(=O)N4CCCC4)cc3)nc2c1	–	–	–	–	–	–
CCCc1ccc(-c2ccc(F)c(N)c2)nc1	63	89	–	–	–	–
NC(=O)C1=CC2C3C=CC2(O)C(=O)OC3O1 (configuration not stated)	–	–	102	–	–	–
COc1cc(-c2cc3nc(NCCOc4ccccc4)ccn3n2)cc(OC)c1OC	–	58.3	53.2	–	–	–
CCc1ccc(C2=NN(CCC(=O)NC(C)c3ccc4c(c3)OCCO4)C(=O)CC2)cc1 (configuration not stated)	–	–	–	–	–	–
CC(C)(C)NS(=O)(=O)c1cc(C(=O)Nc2sccc2C#N)ccc1Cl	–	52	–	–	–	–
COC(=O)c1cc(OC)c(OC)cc1N=CC1=C(O)CC(C)(C)CC1=O	–	56	–	–	–	–
FC(F)Sc1ccc(NC(=S)NC2CCCCC2)cc1	–	–	–	–	–	–
CC(C)(C)NS(=O)(=O)c1ccc2[nH]c3c(c2c1)CCCCC3	–	–	–	–	–	–
COC(=O)C1=C(C(=O)OC)[C@@H]2N(C)c3ccc(OC)cc3[C@@]23C[C@@H](C(=O)OC)N(C(=O)c2ccc(Br)cc2)C3=N1	–	53.4	79.0	–	54.7	–
COc1ccccc1OC(C)C(=O)Nc1nc(-c2ccc(S(=O)(=O)N3CCOCC3)cc2)cs1 (configuration not stated)	–	–	–	–	–	–
CC(=O)Nc1ccc(S(=O)(=O)NC(C)C(=O)NCC(c2ccco2)N2CCCCC2)cc1 (configuration not stated)	–	–	–	–	–	–
COc1ccc(CCNc2oc(-c3ccco3)nc2C#N)cc1	–	–	–	–	–	–
COc1ccc(OC)c(N/C(C)=C/C(=O)c2ccccc2)c1	–	–	–	–	–	–
